Only some compounds are listed: those with a hit (about 2.3% of all), similar ones and a draw of the others.
USP1-UAF1 inh: blocks the human USP1/UAF1 deubiquitinase complex. O94782. recombinant USP1/UAF1, Ub-Rhodamine cleavage fluorescence. Potency, µM (series often up to 57.1 µM), usual class: inhibitors. actives 0.23% (n = 390,000); further: nearly all actives have a fitted effect of over 60% in size
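In this screen, compounds sit with the deubiquitinase complex (1nM) for 15 min at room temperature before Ub-Rho is added at 150nM final. Fluorescence rise is then followed for 6 reads every 60 seconds.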
Tau fluor counter: counter-screen for tau fibril formation inhibitors. actives 0.93% (n = 280,000). Potency, µM (titrated, usually from 57.7 µM). tau K18 P301L Alexa594 fluorescence, heparin fibrillization. AID 1463; further: nearly all actives have a fitted effect of over 55% in size
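Human K18 P301L tau (15 uM unlabeled plus 0.24 uM Alexa 594-labeled, final) in 100 mM sodium acetate pH 7 was mixed with compound and 20 uM heparin and incubated 6 hr at 37 C.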
Coupling enz: counter-screen for Giardia aldolase inhibitors: coupling enzyme system; activity change, negative = inhibition, % at 58.2 µM, hits read low; actives 0.67% (n = 290,000); AID 2472; coupling enzyme system counterscreen, AmpLite Red fluorescence; in the data active means activity change below about -30%
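First, compound is pin-transferred into glyceraldehyde-3-phosphate coupling-enzyme reagent at 57.5 uM final and held 10 min at RT. Next, substrate, coupling system and AmpLite Red are added. After 20 min RT, fluorescence (525/598 nm) is read.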
Tau fibril FP: tau fibrillization inhibition (FP); P10636; K18 P301L tau heparin fibrillization, Alexa594 FP, 6 h; Potency, µM (top dose mostly 57.7 µM), actives largely listed as inhibitors; actives 0.39% (n = 280,000); further: nearly all actives have a fitted effect of over 55% in size
Target sequence (P10636 561-689 P618L limits assumed): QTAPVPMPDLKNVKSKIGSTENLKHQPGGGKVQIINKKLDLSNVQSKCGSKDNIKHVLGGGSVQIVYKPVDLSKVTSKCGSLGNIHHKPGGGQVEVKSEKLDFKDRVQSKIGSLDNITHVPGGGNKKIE
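Human tau K18 […] P301L fragment, 15 uM unlabeled plus 0.24 uM Alexa 594-labeled tau (final), with compound and 20 uM heparin in 100 mM sodium acetate pH 7; 6 hr at 37 C, then Alexa 594 FP read.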
Tau fibril ThT: inhibitors of human tau fibril formation, thioflavin T binding; P10636; recombinant tau K18 P301L (four-repeat tau fragment), heparin-induced fibrillization, ThT fluorescence; actives 2.1% (n = 270,000); Potency, µM (highest dose often 57.4 µM), hits mostly inhibitors; further: nearly all actives have a fitted effect of over 55% in size
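Heparin-induced fibrillization of the P301L-mutant K18 repeat-domain fragment of human tau was followed by ThT binding in quantitative high-throughput format.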
A number is an active result; . = inactive; ? = inconclusive; / = no result shown; ! = not active in a repeat; [ ] = remark or other dose. Unless noted, the call rests on the fitted dose curve; in most records, active means well fitted curve in the direction sought with a large enough effect; inconclusive means small, poorly fitted or top-dose-only effect, or another doubt; inactive means no such curve, though single readings can be large; an effect the other way counts as inactive or inconclusive.

SMILES | USP1-UAF1 inh | Tau fluor counter | Coupling enz | Tau fibril FP | Tau fibril ThT
Cc1ccc(-n2ncc(C(=O)N3CCN(Cc4ccccc4)CC3)c2C2CCN(C(=O)OC(C)(C)C)CC2)c(C)c1 | . | . | / | . | .
O=C1NC(c2ccc(Cl)c([N+](=O)[O-])c2)Nc2ccccc21 (stereo not drawn) | . | . | . | . | .
O=C1NC(=S)N/C1=C\C=C\c1ccccc1 | . | . | . | . | /
COc1ccc(-c2nc(SCC(=O)NC3CCCC3)c(-c3ccc(C)cc3)[nH]2)cc1OC | . | 17.8µM[quencher] | / | ? | ?
CCOC(=O)/C=C(\C)Sc1cc(O)c2ccccc2c1O | 7.94µM | ? | -86.0 | 4.47µM | 1.78µM
COc1cccc(=O)c2c(C)n(-c3cc(C)cc(C)c3)c(C)c12 | . | . | . | ? | 28.2µM
COc1ccc(S(=O)(=O)/N=C2\C=C(Nc3ccc(O)cc3)C(=O)c3ccccc32)cc1 | 7.08µM | / | -31.5 | / | /
N#C/C(=N\Nc1ccc(Cl)cc1)C(=O)c1ccsc1 | . | ? | . | . | 5.01µM
COc1ccc(-n2cc(C(=O)N(C)c3cc(C)ccc3OC)c3ccccc3c2=O)cc1 | . | . | / | . | ?
CCc1ccc(Nc2ccc(C(N)=O)cc2[N+](=O)[O-])cc1 | . | ? | . | . | 13µM
Oc1ccc2ccccc2c1/C=N/Nc1ccccc1 | . | 11µM[quencher] | . | ? | 18µM
O=C(C[n+]1ccccc1)N/N=C/c1ccc(Br)cc1 | . | / | / | / | /
CCC1(CC)Cc2ccccc2C2=C(C(=O)N3CCCCC3)C(=O)C(=O)N21 | . | . | -34 | . | .
CN1CCc2c(sc(NC(=O)c3ccc([N+](=O)[O-])o3)c2C(N)=O)C1 | . | / | / | / | /
CC1=C(C(=O)O)N2C(=O)[C@@H](NC(=O)C(N)c3ccccc3)[C@H]2SC1 (stereo partly drawn) | / | . | / | . | .
COc1cc(CNc2ccc3[nH]c(=O)[nH]c3c2)cc(Cl)c1OCC(=O)NC(C)(C)C | ? | ? | -44 | ? | 11µM
CCOC(=O)C1=C(C)N=c2s/c(=C/c3ccc(OCC(=O)O)cc3)c(=O)n2C1c1ccc(OC)cc1OC (stereo not drawn) | . | / | . | / | /
COc1cccc(NC(=S)Nc2ccc(F)cc2)c1 | . | / | . | / | /
CCOC(=O)c1cnc2c(N=Nc3cccc(Cl)c3)c(N)nn2c1N | / | . | . | . | 2.5µM
CC1=C(SCCC#N)S/C(=C2\SC(C)=C(SCCC#N)S2)S1 | . | ? | . | ? | 7.9µM
CSCCC(NS(=O)(=O)c1ccc2c(c1)oc(=O)n2C)C(=O)NCc1ccc(F)cc1 (stereo not drawn) | ? | . | / | . | .
CCOC(=O)N1CC=C2C(C#N)=C(N)C(C#N)(C#N)[C@H](c3ccsc3)[C@H]2C1 | . | . | . | ? | ?
O=C(Nc1cccc2nsnc12)c1ccc(-c2cccc(Cl)c2)o1 | . | . | -39.8 | . | ?
Oc1cccc(/C=N/N=C/c2cccc(O)c2O)c1O | . | / | . | / | /
CC1(OC(=O)C2CCCC2)C(=O)C=C2C=C(c3ccsc3)N(CC3CC3)C=C2C1=O (stereo not drawn) | ? | .[11.6 µM] | -34.5! | .[11.6 µM] | ?
SMILES | USP1-UAF1 inh | Tau fluor counter | Coupling enz | Tau fibril FP | Tau fibril ThT
C/C(=N\NC(=O)c1cccc(N/N=C(\C)c2ccccc2)c1)c1ccccc1 | . | . | . | . | ?
COC(=O)Cn1cccc1C(=O)c1ccccc1 | . | . | . | . | .
N#C/C(=C\c1ccc(O)c(Br)c1)C(=O)NCc1ccccc1 | . | . | . | . | .
Cn1nnc(NC(=O)c2ccco2)n1 | . | . | . | . | .
Cc1ccccc1NS(=O)(=O)c1ccc2[nH]c3c(c2c1)CCCCC3 | . | 14.1µM[quencher] | / | . | .
COC(=O)c1sc2cccc(F)c2c1S(=O)(=O)Nc1ccc(C)cc1Cl | . | . | / | . | .
COc1cccc(/C=C/C(=O)Nc2ccc3nc(N4CCN(C)CC4)cc(C)c3c2)c1OC | . | 8.9µM[quencher] | / | . | 5µM
CCCc1cc(=O)n2[nH]c(NC(=O)c3ccccc3Cl)nc2n1 | . | . | / | . | .
O=C(/C=C/c1ccco1)Nc1ccc(C(=O)N2CCOCC2)cc1 | . | . | . | . | .
Cc1cc(C)cc(NC(=O)c2c(C)oc3nc(C)nc(N4CCCC4)c23)c1 | . | . | / | . | .
COc1ccccc1NS(=O)(=O)c1cc(NC(=O)c2ccncc2)ccc1N1CCCC1 | ? | 22µM[quencher] | . | . | ?
COc1nc(C)ccc1-c1noc(-c2cccnc2)n1 | . | / | . | / | /
Cc1ccc(-c2cc(-c3ccccc3Cl)c(C#N)c(N)n2)o1 | . | . | . | . | 31.6µM
Cc1cc2c(NC(=O)Nc3ccc(F)cc3)cccc2nn1 | . | . | -31 | ? | ?
Cc1cc(O)c(C=Nc2ccc(Cl)cn2)c(=O)o1 | . | . | . | . | ?
COc1ccc(NC(=S)N/N=C2\CC(C)(C)Oc3ccc(O)cc32)cc1 | . | 28µM[quencher] | . | . | ?
COc1cc(O)ccc1C(C)=O | / | . | . | . | .
Cc1cccc(C)c1OCC(=O)N(Cc1ccc(Cl)cc1)CC1CCCO1 (stereo not drawn) | . | . | / | . | .
Cc1ccc(NC(=O)c2ccccc2)cc1 | . | . | . | . | ?
CCCCNC(=O)CCC(=O)Nc1ccc2nc(N3CCC(C)CC3)cc(C)c2c1 | . | . | . | . | .
COc1ccccc1CNC(=O)Cn1nc(C)n2cccc2c1=O | . | . | / | ? | ?
CCOC(=O)N1CCc2c(sc3c2C(=O)NC(c2cc(OC)c(O)c(OC)c2)N3)C1 (stereo not drawn) | ? | . | / | . | 11µM
CCN(CC)C(=O)C1CCCN(C(=O)Nc2ccc3nsnc3c2)C1 (stereo not drawn) | ? | . | . | ? | 14µM
Cc1cc(C)cc(-n2ccnc2SCC(=O)Nc2ccc(C)cc2C)c1 | . | . | / | . | .
O=C1C(=C(I)I)c2ccccc2-c2ccccc21 | 28µM | / | / | / | /
COc1ccc(Cn2c(SCC(=O)NCc3ccc(Cl)cc3)nc3ccsc3c2=O)cc1 | ? | . | / | . | .
CN(C)c1ccc(/C=C/C(=O)c2ccc(O)cc2)cc1 | 25.1µM | / | / | / | /
COc1ccc(/C=N/NC(=O)c2cccnc2)cc1CN1CCCc2ccccc21 | . | 12.6µM[quencher] | . | . | ?
C/C(=N\Nc1ccc([N+](=O)[O-])cc1)c1ccc(N2CCOCC2)cc1 | . | ? | . | ? | ?
CC(C)c1ccc(NC(=O)c2cccc3c2C(=O)N(C2CCCCC2)C3)cc1 | . | . | / | . | .
